# Several values for one entry are separate records, joined by “and”; a condition that tells them apart may be missing. Identical values can stand only once. The source holds several records for some structures; these can differ, active in one and inactive in another. Activity calls are given as the source filed them. The calls were made as follows: active = hit-call score of the fitted dose curve at least 0.9, where 1 is the maximum; inactive = score below 0.9.
# How the values were obtained:
# [1] = APR_HepG2_NuclearSize_24hr: Apredica 24-hour HepG2 Assay for Nuclear Size (AID 2282907); conditions: high-content imaging, actives raise or lower the signal
# Procedure, shortened: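 HepG2 cells exposed 24 h to compounds at 0.39–200 uM (0.5% DMSO), fixed, Hoechst 33342 stained and imaged at 20x; nuclear diameter measured by automated image analysis, fitted bidirectionally against DMSO controls.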
# [2] = APR_HepG2_CellLoss_24hr: Apredica 24-hour HepG2 Assay for Cell Loss (AID 2282908); conditions: high-content imaging;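 as to AC50: fit in both directions so a hit may be cell loss or gain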
# Procedure, shortened: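 HepG2 cells exposed 24 hr to 0.39–200 uM compound in duplicate at 0.5% v/v final DMSO. Cells fixed in 3.7% formaldehyde and Hoechst 33342-stained. Cell number came from nuclear imaging at 20x. Bidirectional fit versus DMSO.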
# [3] = APR_HepG2_MicrotubuleCSK_24hr: Apredica 24-hour HepG2 Assay for Microtubule CSK Stabilty (AID 2282909); conditions: HepG2 microtubule cytoskeleton imaging, actives raise or lower the signal
# Procedure, shortened: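 HepG2 cells were treated 24 hr with compound at 0.39–200 uM in duplicate (0.5% DMSO final), then fixed and permeabilized. Alpha-tubulin immunofluorescence was imaged by high-content microscopy, with bidirectional fitting against DMSO and taxol as positive control.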
# [4] = APR_HepG2_MitoticArrest_24hr: Apredica 24-hour HepG2 Assay for Mitotic Arrest (AID 2282910); conditions: high-content imaging, actives raise or lower the signal
# Procedure, shortened: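 Compounds are dosed onto HepG2 cells across ten concentrations up to 200 uM for 24 hr. Cells are then fixed in 3.7% formaldehyde, permeabilised, and labelled for phospho-histone H3 and nuclei; images are scored by cell cycle analysis and fitted bidirectionally relative to DMSO.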
# [5] = APR_HepG2_MitoMembPot_24hr: Apredica 24-hour HepG2 Assay for Mitochondrial Membrane Potential (AID 2282911); conditions: imaging, actives raise or lower the signal
# Procedure, shortened: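 HepG2 cells exposed 24 h to 0.39–200 uM compounds in duplicate, 0.5% v/v DMSO final. MitoTracker Red CMXRos 250 nM loaded 30 min before formaldehyde fixation; high-content imaging at 20x, bidirectional fit versus DMSO.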
# [6] = APR_HepG2_p53Act_24hr: Apredica 24-hour HepG2 Assay for p53 Activation (AID 2282913); conditions: high-content imaging, actives raise or lower the signal;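 also: p53 protein immunofluorescence averaged per cell in HepG2 with Hoechst nuclei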
# Procedure, shortened: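 HepG2 cells exposed 24 h to compounds at 0.39–200 uM in duplicate, 0.5% v/v DMSO final; fixed, permeabilized, stained with anti-p53 antibody and Hoechst 33342; fluorescence imaging; bidirectional curve fit versus DMSO.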
# [7] = APR_HepG2_CellCycleArrest_72hr: Apredica 72-hour HepG2 Assay for Cell Cycle Arrest (AID 2282914); conditions: high-content imaging, actives raise or lower the signal
# Procedure, shortened: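 HepG2 cells exposed 72 h in duplicate to 0.39–200 uM compound, 0.5% DMSO final. Formaldehyde-fixed, Hoechst 33342-stained nuclei imaged at 20x, six fields per well; DNA content per valid cell quantified by cell-cycle image analysis, bidirectional fit versus DMSO.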
# [8] = APR_HepG2_P-H2AX_72hr: Apredica 72-hour HepG2 Assay for H2AX Phosphorylation (AID 2282916); conditions: imaging, actives raise or lower the signal;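 also: phospho-histone H2A.x immunostain intensity per cell marking DNA damage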
# Procedure, shortened: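 HepG2 cells treated 72 h at 0.39–200 uM, 0.5% DMSO final, duplicates. Formaldehyde-fixed, Triton-permeabilised, immunostained for phospho-H2A.x with Hoechst; fluorescence imaged at 20x, bidirectional fit versus DMSO.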
# [9] = APR_HepG2_MitoMembPot_72hr: Apredica 72-hour HepG2 Assay for Mitochondrial Membrane Potential (AID 2282917); conditions: imaging, actives raise or lower the signal
# Procedure, shortened: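 Membrane potential read by MitoTracker Red CMXRos (250 nM, 30 min, pre-fixation) fluorescence imaging of HepG2 after 72 hr exposure. Ten concentrations, 0.39–200 uM, duplicate wells, 0.5% DMSO; fitted in both directions against DMSO baseline.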
# [10] = APR_HepG2_MitoticArrest_72hr: Apredica 72-hour HepG2 Assay for Mitotic Arrest (AID 2282918); conditions: high-content imaging, actives raise or lower the signal
# Procedure, shortened: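 HepG2 cells treated 72 h at 0.39–200 uM, 0.5% DMSO final; formaldehyde-fixed, stained with Hoechst 33342 and phospho-histone H3 antibody, imaged by high-content fluorescence; bidirectional fit versus DMSO.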
# [11] = APR_HepG2_MicrotubuleCSK_72hr: Apredica 72-hour HepG2 Assay for Microtubule CSK Stabilty (AID 2282919); conditions: HepG2 microtubule cytoskeleton, high-content imaging, actives raise or lower the signal
# Procedure, shortened: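 Read-out is tubulin fluorescence intensity from high-content imaging of HepG2 cells, with nuclei identified by Hoechst 33342. Treatment lasts 72 h at 0.39–200 uM, and curves are fitted bidirectionally against the DMSO negative control.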
# [12] = APR_HepG2_P-H2AX_24hr: Apredica 24-hour HepG2 Assay for H2AX Phosphorylation (AID 2282920); conditions: high-content imaging, actives raise or lower the signal
# Procedure, shortened: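 HepG2 cells dosed 24 h at 0.39–200 uM (10 points, duplicate, 0.5% DMSO final). Formaldehyde-fixed and permeabilized, then immunostained for phospho-H2A.x with Hoechst. Fluorescence quantified by high-content imaging, fitted bidirectionally versus DMSO.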
# [13] = APR_HepG2_StressKinase_72hr: Apredica 72-hour HepG2 Assay for Stress Kinase (AID 2282921); conditions: HepG2 stress kinase (phospho-c-Jun) imaging, actives raise or lower the signal
# Procedure, shortened: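 HepG2 cells treated 72 hr with 0.39–200 uM compound, 0.5% v/v DMSO, duplicate wells. After formaldehyde fixation and Triton permeabilization, stained with anti-phospho-c-Jun (1:500) and Cy3 secondary, imaged at 20x. Fitted in both directions against DMSO.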
# [14] = APR_HepG2_StressKinase_24hr: Apredica 24-hour HepG2 Assay for Stress Kinase (AID 2282922); conditions: HepG2 stress kinase (phospho-c-Jun) imaging, actives raise or lower the signal
# Procedure, shortened: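 HepG2, 24 hr dosing, 0.39–200 uM in duplicate, 0.5% DMSO; formaldehyde fix (3.7%), 0.5% Triton X-100; anti-phospho-c-Jun + Cy3 secondary, Hoechst counterstain; ArrayScan imaging; bidirectional curve fit vs DMSO baseline.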
# [15] = APR_HepG2_p53Act_72hr: Apredica 72-hour HepG2 Assay for p53 Activation (AID 2282923); conditions: high-content imaging, actives raise or lower the signal;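 also: average cellular p53 protein immunofluorescence intensity in HepG2 cells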
# Procedure, shortened: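 HepG2 cells exposed 72 h to 0.39–200 uM in 0.5% DMSO, duplicates. Fixed, permeabilized cells immunostained for p53 (Cy5) with Hoechst; imaged at 20x, fluorescence analyzed bidirectionally against DMSO.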
# [16] = APR_HepG2_MitoMass_72hr: Apredica 72-hour HepG2 Assay for Mitochondrial Mass (AID 2282924); conditions: high-content imaging, actives raise or lower the signal;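 also: MitoTracker Red CMXRos stain intensity per cell imaged as mitochondrial mass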
# Procedure, shortened: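 HepG2, 72 hr cmpd, 10 conc 0.39–200 uM in dup, DMSO 0.5% v/v. MitoTracker Red CMXRos 250 nM 30 min pre-fix; formaldehyde 3.7% fix 30 min RT. HCS imaging, gain/loss fit vs DMSO.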
# [17] = APR_HepG2_NuclearSize_72hr: Apredica 72-hour HepG2 Assay for Nuclear Size (AID 2282925); conditions: high-content imaging, actives raise or lower the signal
# Procedure, shortened: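 HepG2; cpd 0.39–200 uM, 10 conc, duplicate; 72 h; DMSO 0.5% v/v; fix 3.7% formaldehyde 30 min RT; Triton permeabilization; Hoechst 2 ug/mL; HCS imaging 20x; nuclear diameter; gain/loss fit vs DMSO.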
# [18] = ATG_CRE_CIS: Attagene CIS-FACTORIAL HepG2 Assay for human cAMP Responsive Element (CRE) binding protein 3 (AID 2282926); conditions: HepG2 CRE cis-reporter, Attagene multiplexed mRNA; actives raise or lower the signal
# Procedure, shortened: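 HepG2 cells transiently transfected with cis-element-driven multiple reporter transcription units; CRE reporter mRNA measured 24 h after dosing by RT-PCR, 6-FAM labelling, HpaI digestion and capillary electrophoresis. Bidirectional fit versus DMSO baseline.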
# [19] = APR_HepG2_CellLoss_72hr: Apredica 72-hour HepG2 Assay for Cell Loss (AID 2282915); conditions: high-content imaging
# Procedure, shortened: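 Cell number comes from Hoechst 33342-labelled nuclei, imaged at 20x after 3.7% formaldehyde fixation. Dosing was 0.39–200 uM, ten concentrations in duplicate, 0.5% DMSO final, for 72 h. Bidirectional fit relative to DMSO baseline.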
compound,measurement,setting,value
COC(=O)c1c(Cl)nn(C)c1S(=O)(=O)NC(=O)Nc1nc(OC)cc(OC)n1,outcome,[1],inactive
same,outcome,[2],inactive
same,outcome,[3],inactive
same,outcome,[4],inactive
same,outcome,[5],inactive
same,outcome,[6],inactive
same,outcome,[7],inactive
same,outcome,[8],inactive
same,outcome,[9],inactive
same,outcome,[10],inactive
same,outcome,[11],inactive
same,outcome,[12],inactive
same,outcome,[13],inactive
same,outcome,[14],inactive
same,outcome,[15],inactive
same,outcome,[16],inactive
same,outcome,[17],inactive
same,outcome,[18],inactive
OB(O)O,outcome,[1],inactive
same,outcome,[2],inactive
same,outcome,[3],inactive
same,outcome,[4],inactive
same,outcome,[5],inactive
same,outcome,[6],inactive
same,outcome,[7],inactive
same,outcome,[9],inactive
same,outcome,[10],inactive
same,outcome,[11],inactive
same,outcome,[12],inactive
same,outcome,[13],inactive
same,outcome,[14],inactive
same,outcome,[15],inactive
same,outcome,[16],inactive
same,outcome,[17],inactive
same,outcome,[18],inactive
c1ccc(Nc2ccccc2)cc1,outcome,[1],inactive
same,outcome,[2],inactive
same,outcome,[3],inactive
same,outcome,[4],inactive
same,outcome,[5],inactive
same,outcome,[6],inactive
same,outcome,[7],inactive
same,outcome,[8],inactive
same,outcome,[9],inactive
same,outcome,[10],inactive
same,outcome,[11],inactive
same,outcome,[12],inactive
same,outcome,[13],inactive
same,outcome,[14],inactive
same,outcome,[15],inactive
same,outcome,[16],inactive
same,outcome,[17],inactive
same,outcome,[18],inactive
CC(=O)S[C@@H]1CC2=CC(=O)CC[C@]2(C)[C@H]2CC[C@@]3(C)[C@@H](CC[C@@]34CCC(=O)O4)[C@H]12,outcome,[1],inactive
same,AC50,[2],54.6 µM (active)
same,outcome,[3],inactive
same,AC50,[4],30.2 µM (active)
same,AC50,[5],82.3 µM (active)
same,AC50,[6],54.7 µM (active)
same,AC50,[7],44.1 µM (active)
same,AC50,[19],39.3 µM (active)
same,AC50,[9],100 µM (active)
same,AC50,[10],53.6 µM (active)
same,outcome,[11],inactive
same,AC50,[12],46.4 µM (active)
same,AC50,[13],49.3 µM (active)
same,AC50,[14],48.6 µM (active)
same,AC50,[15],40.3 µM (active)
same,AC50,[16],96.8 µM (active)
same,outcome,[17],inactive
same,AC50,[18],25.5 µM (active) and 17.9 µM (active) and 3.75 µM (active)
same,outcome,[18],inactive
CCOC(=O)C(C)Oc1ccc(Oc2nc3ccc(Cl)cc3o2)cc1 (configuration not stated),outcome,[1],inactive
same,outcome,[2],inactive
same,outcome,[3],inactive
same,outcome,[4],inactive
same,outcome,[5],inactive
same,outcome,[6],inactive
same,outcome,[7],inactive
same,outcome,[9],inactive
same,outcome,[10],inactive
same,outcome,[11],inactive
same,outcome,[12],inactive
same,outcome,[13],inactive
same,outcome,[14],inactive
same,outcome,[15],inactive
same,outcome,[16],inactive
same,outcome,[17],inactive
same,outcome,[18],inactive
COC(=O)c1cccc(C)c1S(=O)(=O)NC(=O)Nc1nc(OCC(F)(F)F)nc(N(C)C)n1,outcome,[1],inactive
same,outcome,[2],inactive
same,outcome,[3],inactive
same,outcome,[4],inactive
same,outcome,[5],inactive
same,outcome,[6],inactive
same,outcome,[7],inactive
same,outcome,[8],inactive
same,AC50,[9],1.33 µM (active)
same,outcome,[10],inactive
same,outcome,[11],inactive
same,outcome,[12],inactive
same,outcome,[13],inactive
same,outcome,[14],inactive
same,outcome,[15],inactive
same,outcome,[16],inactive
same,outcome,[17],inactive
same,outcome,[18],inactive

# Source: PubChem BioAssay (EPA / NIEHS)
